Compounds with a hit are over-represented: about 6.2% of the library has one in this group of screens.
LASV entry inh: inhibitors of Lassa virus binding or cell entry; Lassa virus pseudotype entry inhibition, cell reporter; Potency, µM (doses to about 37.9 µM), inactives show at the highest dose activity change, negative = inhibition, most hits filed as inhibitors; actives 1.2% (n = 300,000); calls by dose curve; tested in HEK293 cells; note: potency is the fitted concentration of half-maximal effect; nearly all actives have a fitted effect of over 50% in size
HCMV inh: human cytomegalovirus inhibition | HFF cells, HCMV-luciferase reporter, 72 h; stronger effect = lower value | activity change, negative = inhibition, % at 57.5 µM | actives 4.5% (n = 410,000) | AID 1259415; in the data active = activity change below about -60%; inconclusive = no clear call, values can overlap the other calls; inactive = above about -39%
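Human foreskin fibroblasts infected with luciferase-reporter HCMV at MOI 1 PFU/cell, compounds at two doses. Luciferase measured 72 h post infection; normalized to buffer-only basal and Salinomycin (10uM) controls.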
MARV entry inh: Marburg virus entry inhibition; Potency, µM (highest dose often 37.8 µM), for the others: top-dose activity change, negative = inhibition, hits mostly inhibitors; AID 540276; Marburg virus pseudotyped entry inhibition, cell reporter; actives 1.8% (n = 300,000); calls by dose curve; tested in HEK293 cells; note: potency is the fitted concentration of half-maximal effect
FMDV inh: blocks foot and mouth disease virus; FMDV antiviral cell-based qHTS; Potency, µM (series often up to 57.9 µM), for the others: at the highest dose activity change, negative = inhibition, most hits filed as inhibitors; actives 1.2% (n = 410,000); calls by dose curve; tested in HEK293T cells; note: read-out not given here; potency is the fitted concentration of half-maximal effect; nearly all actives have a fitted effect of over 45% in size
Starred values were filed as active, the others as inactive; ! = a repeat was not active; [ ] = remark or other dose. % is set by controls: 0 for no effect and ±100 for the full control effect.

N#Cc1cccc(C(=O)C(=O)N2CCC(c3ccccc3)CC2)c1 was read as HCMV inh -14 and FMDV inh -6%.
For COc1ccc(C(O)c2ncc(-c3ccccc3Cl)[nH]2)cc1F (centres undefined) the results were HCMV inh -102* and FMDV inh 0%.
Screening COCCCNC(=O)c1cc2cc(S(=O)(=O)N3CCCCC3)ccc2n1C returned LASV entry inh -16%[46.1 µM], HCMV inh -35 and FMDV inh -16%.
O=C(COc1ccc(F)cc1)NC1CC(=O)N(c2ccc3c(c2)OCCO3)C1 (centres undefined) was read as LASV entry inh 18%[46.1 µM], HCMV inh -108* and FMDV inh 12%.
For COc1cccc(C(=O)Nc2nc(-c3ccc(S(=O)(=O)N4CCOCC4)cc3)cs2)c1 the results were LASV entry inh 11µM*, HCMV inh -88*, MARV entry inh inconclusive and FMDV inh inconclusive.
Screening C[C@@H](OC(=O)c1[nH]cnc1C(=O)NCc1ccc(CNC(=O)OC(C)(C)C)cc1)c1ccccc1 returned HCMV inh -15 and FMDV inh 32µM*.
Cc1ccc(NS(=O)(=O)c2ccc(C(=O)N3CCN(c4ncccn4)CC3)cc2)cc1 was read as LASV entry inh 7.9µM*, HCMV inh -77*, MARV entry inh inconclusive and FMDV inh inconclusive.
CC(NC(=O)C1CCN(S(=O)(=O)c2cccc3nonc23)CC1)c1ccccc1 (centres undefined) was read as LASV entry inh -12%[46.1 µM], HCMV inh -88*, MARV entry inh -13%[46.1 µM] and FMDV inh 13%.
Screening CCN(CC)Cc1cc(NC2=NS(=O)(=O)c3ccccc32)ccc1OC(=O)C(C)C returned LASV entry inh 7%, HCMV inh -8, MARV entry inh -11% and FMDV inh -5%.
Screening OCCNCc1cc(Br)ccc1OCc1ccc(Cl)cc1Cl returned LASV entry inh 11µM*, HCMV inh -17, MARV entry inh 11µM* and FMDV inh 0%.
COCCNc1nc(-c2cc(-c3ccccc3)on2)cc(C(C)C)n1 was read as HCMV inh -63* and FMDV inh -16%.
`Cc1ccc(C(=O)N2CCN(c3ccc(NC(=S)NC(=O)c4cccs4)cc3)CC2)cc1` gave LASV entry inh inconclusive, HCMV inh -74*, MARV entry inh 7.9µM* and FMDV inh -24%.
COc1ccc(N(CC(=O)N/N=C/c2ccc(OC3CSC3)cc2)S(=O)(=O)c2ccccc2)cc1 was read as LASV entry inh inconclusive, HCMV inh inconclusive, MARV entry inh inconclusive and FMDV inh -19%.
For CCC(=O)c1c(NC)cc(C)oc1=O the results were LASV entry inh 4%, HCMV inh 0, MARV entry inh 16%[46.1 µM] and FMDV inh -6%.
For O=C(Nc1ccccc1N1CCCC1)c1ccc(N2CCCC2=O)cc1 the results were LASV entry inh -3%, HCMV inh -2, MARV entry inh -10% and FMDV inh -7%.
For COc1ccc(C(=O)NC(=S)NNC(=O)c2cccc(C)c2)cc1 the results were LASV entry inh inconclusive, HCMV inh -23, MARV entry inh inconclusive and FMDV inh -2%.
For CC(C)OP(=O)(OC(C)C)/C(C=O)=N\Nc1ccc([N+](=O)[O-])cc1 the results were HCMV inh -91* and FMDV inh -30%.
Cc1cccc(N(C)S(=O)(=O)c2ccc(-c3cnc(C4CC4)o3)cc2)c1 was read as HCMV inh -98* and FMDV inh inconclusive.
Screening O=C(N/N=C/c1ccsc1)c1ccc2ccccc2n1 returned LASV entry inh -18%[46.1 µM], HCMV inh -67*, MARV entry inh inconclusive and FMDV inh 51%.
Screening Cc1ccc(N(Cc2ccco2)C(=O)c2ccc(N3CCCCC3)c([N+](=O)[O-])c2)cc1 returned LASV entry inh inconclusive, HCMV inh -66*, MARV entry inh 23µM* and FMDV inh 37%.
CCCCOc1ccc(CSC(CC(=O)O)C(=O)O)cc1 (centres undefined) was read as LASV entry inh -6%, HCMV inh -29, MARV entry inh 5% and FMDV inh -2%.
CCOc1ccc(C(=O)CCC(=O)NNC(=O)c2ccccc2O)cc1 was read as LASV entry inh -26%, HCMV inh -16, MARV entry inh 23%[46.1 µM] and FMDV inh -14%.
`COc1ccc(NC(=O)c2cc(-c3ccc(OC)c(OC)c3)nc3ccccc23)c(OC)c1` gave LASV entry inh inconclusive, HCMV inh -75*, MARV entry inh inconclusive and FMDV inh 7%.
For COc1ccc(CNC(=O)C/C(C)=N/NC(=O)c2ccc([N+](=O)[O-])cc2Cl)cc1 the results were LASV entry inh -2%, HCMV inh inconclusive, MARV entry inh 15%[46.1 µM] and FMDV inh 4%.
`Cc1ccc(C(=O)CSc2nnnn2C(C)C)c(C)c1` gave LASV entry inh 7.1µM*, HCMV inh inconclusive, MARV entry inh 5.6µM* and FMDV inh 14µM*.
Screening CN1CCN(C(=O)c2ccc(N(C)S(=O)(=O)c3cccs3)cc2)CC1 returned LASV entry inh 24%[46.1 µM], HCMV inh -28, MARV entry inh 22%[46.1 µM] and FMDV inh -5%.
Screening CCOC(=O)Cn1nnnc1C(C(C)C)N(Cc1cccs1)Cc1cc2cc(C)ccc2[nH]c1=O (centres undefined) returned LASV entry inh inconclusive, HCMV inh -11, MARV entry inh 9.2µM* and FMDV inh inconclusive.
`OC[C@H]1O[C@@H](n2cnc3c(NCc4ccco4)ncnc32)[C@H](O)[C@@H]1O` gave HCMV inh -39 and FMDV inh -24%.
`C/C(=N\NC(=O)c1cccs1)c1ccncc1` gave HCMV inh 112 and FMDV inh 48%.
Screening Cc1ccc(CCNC(=O)c2cnc3c(-c4ccc(F)cc4)c(C)nn3c2C)cc1 returned LASV entry inh 28%[46.1 µM], HCMV inh 20 and FMDV inh -8%.
Screening COc1cc(/C=C/C(=O)c2ccc3c(c2)OCO3)cc(OC)c1OC returned FMDV inh 22µM*.
`COc1ccc(C(=O)CSc2nc(C)cc(=O)[nH]2)cc1` gave LASV entry inh -2%, HCMV inh 3, MARV entry inh 22% and FMDV inh 28%.
For Cc1ccc(F)cc1NC(=O)N1CCN(c2ccnc3cc(Cl)ccc23)CC1 the results were HCMV inh -69* and FMDV inh inconclusive.
For CCOc1ccc(N=Cc2c(O)n(CCc3ccc(OC)c(OC)c3)c(=O)[nH]c2=O)cc1 the results were LASV entry inh -17%, HCMV inh 18, MARV entry inh inconclusive and FMDV inh 7.9µM*.
Screening CCOc1ccc(N2C(=O)CC(SC(=NC)Nc3cccc(F)c3)C2=O)cc1 (centres undefined) returned LASV entry inh -1%, HCMV inh -15, MARV entry inh -3% and FMDV inh 0%.
Screening CCOC(=O)C1(CCc2ccccc2)CCN(C2Cc3ccccc3C2)CC1 returned LASV entry inh -12%, HCMV inh -4, MARV entry inh -20%[46.1 µM] and FMDV inh inconclusive.
`Cc1cccc(N/C=C/c2onc(C)c2[N+](=O)[O-])c1` gave LASV entry inh inconclusive, HCMV inh 119, MARV entry inh inconclusive and FMDV inh 69%.
`COc1ccc(Nc2oc(-c3ccc(Cl)cc3)nc2C#N)cc1` gave LASV entry inh -4%, HCMV inh 54, MARV entry inh inconclusive and FMDV inh 76%.
`COc1cccc(CC(NC(C)=O)C(=O)NC2CCN(C(=O)Nc3ccc(C)cc3)CC2)c1` (centres undefined) gave HCMV inh -13, MARV entry inh 10%[46.1 µM] and FMDV inh -9%.
